Experimental findings from PubChem BioAssay (NCI) are described below.

Test systems include SK-MEL-2 melanoma; EKVX NSCLC; SN12C renal; UO-31 renal; TK-10 renal; ACHN renal; CAKI-1 renal; A498 renal; CCRF-CEM leukemia; MOLT-4 leukemia; RPMI-8226 leukemia; OVCAR-8 ovarian; OVCAR-5 ovarian; OVCAR-4 ovarian; SK-OV-3 ovarian; OVCAR-3 ovarian; HS 578T breast; NCI/ADR-RES ovarian; IGROV1 ovarian.
Experiment in all cases: NCI-60 one-dose screen, 48 h (100 = growth as untreated, 0 = no growth, -100 = all killed)
What all share (settings): 10 µM unless noted

This is part of a sample that, as a whole, favours compounds with a hit. Of some 83,000 tested, about 20% had one in any assay.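 Negative percent growth values reflect cell death: -40 means 40% of the cells present at the start died, and -100 means all died.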 Values without a mark were called inactive. The source made the active and inactive calls. Rule for the calls: active = growth percent below 10; inactive = the rest.

With `C[C@H]1[C@H]2[C@H]3CC[C@@H]4[C@@]5(C)CC[C@H](O)C(C)(C)[C@@H]5CC[C@@]4(C)[C@]3(C)CC[C@]23CO[C@]1(C)[C@@H](C(=O)/C=C\c1cccnc1)C3`, the growth with SK-MEL-2 melanoma is 87.3%; in the experiment on EKVX NSCLC it was 101%; in the experiment on SN12C renal, 62.7%; in the experiment with UO-31 renal, 58.7%; in the experiment with TK-10 renal, 31.9%; in the experiment with ACHN renal it was 41.6%. The growth in the experiment on CAKI-1 renal was 55.6%; in the experiment on A498 renal, 72.9%; with CCRF-CEM leukemia, 30.8%; in the experiment with MOLT-4 leukemia, 25.2%; in the experiment with RPMI-8226 leukemia, 9.55% (active); in the experiment with OVCAR-8 ovarian, 35.1%. In addition, the growth was 121% in the experiment with OVCAR-5 ovarian; 49% with OVCAR-4 ovarian; 77.8% in the experiment with SK-OV-3 ovarian; 46.7% in the experiment on OVCAR-3 ovarian; 82% in the experiment with HS 578T breast; 78.9% with NCI/ADR-RES ovarian.
Consider `COc1cc(-c2nc3sccn3c2-c2ccnc(NCCCNS(=O)(=O)c3ccc(F)cc3)n2)ccc1F`, for which the growth with SK-MEL-2 melanoma was 69.6%; with EKVX NSCLC it was 83.6%; with SN12C renal, 62.1%; in the experiment with UO-31 renal it was 48.6%; with TK-10 renal, 118%; in the experiment with ACHN renal, 60.7%. Further, the growth in the experiment on CAKI-1 renal was 61.1%; in the experiment with A498 renal it was 96.7%; with CCRF-CEM leukemia, 24.7%; in the experiment with MOLT-4 leukemia, 47.7%; in the experiment on RPMI-8226 leukemia it was 9.51% (active); in the experiment on OVCAR-8 ovarian, 26.7%. Moreover, the growth with OVCAR-5 ovarian was 112%; in the experiment on OVCAR-4 ovarian it was 51.9%; in the experiment on SK-OV-3 ovarian, 90.4%; in the experiment with OVCAR-3 ovarian it was 65.9%; with HS 578T breast, 92.6%; in the experiment with NCI/ADR-RES ovarian, 34.2%.
Take `Fc1cc2c(cc1Cl)N(c1ncnc3ccc(-c4cnc5cnccn45)cc13)CC2`: the growth in the experiment on SK-MEL-2 melanoma was 102%; in the experiment with EKVX NSCLC, 63.4%; in the experiment with SN12C renal, 79.3%; in the experiment with UO-31 renal, 42.1%; in the experiment with TK-10 renal, 96.9%; with ACHN renal, 60.4%. Moreover, the growth in the experiment with CAKI-1 renal was 62.8%; in the experiment on A498 renal it was 45.6%; with CCRF-CEM leukemia, 108%; with MOLT-4 leukemia it was 98.9%; in the experiment with RPMI-8226 leukemia, 95.2%; with OVCAR-8 ovarian, 91.4%. The growth with OVCAR-5 ovarian is 74.4%; with OVCAR-4 ovarian, 94.8%; in the experiment with SK-OV-3 ovarian, 94.2%; with OVCAR-3 ovarian, 87.4%; in the experiment on HS 578T breast, 93.4%; in the experiment with NCI/ADR-RES ovarian, 86.8%.
Take `O=c1c2cc(F)ccc2sc2c(NCCCNCCO)nc3ccccc3c12`: the growth in the experiment with SK-MEL-2 melanoma is 90.9%; in the experiment on EKVX NSCLC, 51.9%; in the experiment with SN12C renal, 46.9%; with UO-31 renal, 10.9%; in the experiment on TK-10 renal it was 41%; with ACHN renal it was 8.85% (active). Moreover, the growth with CAKI-1 renal is -9.01% (active); with A498 renal it was 2.69% (active); in the experiment on CCRF-CEM leukemia, 6.27% (active); in the experiment on MOLT-4 leukemia, -31.6% (active); with OVCAR-8 ovarian, 26%; in the experiment with OVCAR-5 ovarian it was 63.4%. In addition, the growth with OVCAR-4 ovarian was 33.3%; with SK-OV-3 ovarian, 79.7%; in the experiment on IGROV1 ovarian it was 22.4%; with OVCAR-3 ovarian it was -14.6% (active); in the experiment on HS 578T breast, 34.5%; in the experiment with NCI/ADR-RES ovarian it was 32.4%.
Turning to `COc1cccc(Oc2ccccc2NC(=O)CNC(=O)c2cccc3ccccc23)c1`, the growth in the experiment on SK-MEL-2 melanoma was 30% [5 µM]; in the experiment with EKVX NSCLC, 35.3% [5 µM]; in the experiment on SN12C renal it was 31.4% [5 µM]; in the experiment with UO-31 renal, 39.8% [5 µM]; in the experiment on TK-10 renal it was 58.5% [5 µM]; in the experiment with ACHN renal, 33.7% [5 µM]. In addition, the growth in the experiment with CAKI-1 renal was 23.8% [5 µM]; in the experiment on A498 renal it was -16.3% [5 µM] (active); in the experiment with CCRF-CEM leukemia, 15.4% [5 µM]; in the experiment on MOLT-4 leukemia, 12.3% [5 µM]; in the experiment on RPMI-8226 leukemia, 21.8% [5 µM]; in the experiment on OVCAR-5 ovarian, 41.8% [5 µM]. The growth in the experiment on OVCAR-4 ovarian is 42.2% [5 µM]; in the experiment with SK-OV-3 ovarian, 42.2% [5 µM]; in the experiment with IGROV1 ovarian it was 27.6% [5 µM]; with OVCAR-3 ovarian, -23.7% [5 µM] (active); in the experiment with HS 578T breast, 24.7% [5 µM]; in the experiment with NCI/ADR-RES ovarian, 15.3% [5 µM].
For `CN1CCN(c2ccc(-c3ccc4ncc(C#N)c(Nc5ccc(F)c(Cl)c5)c4c3)cc2)CC1`, the growth in the experiment with SK-MEL-2 melanoma is 48.3%; in the experiment with EKVX NSCLC, 54.4%; in the experiment on SN12C renal it was 59.9%; with UO-31 renal it was 30.4%; in the experiment with TK-10 renal, 36.3%; in the experiment on ACHN renal, 18.9%. In addition, the growth is 33.8% in the experiment with CAKI-1 renal; -7.38% (active) in the experiment on A498 renal; 13.1% with CCRF-CEM leukemia; 35.7% with MOLT-4 leukemia; 4.87% (active) in the experiment on RPMI-8226 leukemia; 47.9% with OVCAR-8 ovarian. The growth in the experiment on OVCAR-5 ovarian is 57.6%; in the experiment on OVCAR-4 ovarian, 46.8%; in the experiment on SK-OV-3 ovarian it was 27%; in the experiment on IGROV1 ovarian, 11.4%; with HS 578T breast, 43.3%; in the experiment on NCI/ADR-RES ovarian, 50.5%.
As to `COc1cccc2c(=O)c3c(sc12)c(N1CCNCC1)nc1ccccc13`, the growth in the experiment on SK-MEL-2 melanoma was 112%; in the experiment with EKVX NSCLC, 95.6%; in the experiment with SN12C renal, 64.3%; with UO-31 renal it was 47.2%; in the experiment with TK-10 renal it was 90.7%; in the experiment with ACHN renal, 53.1%. For the same compound, the growth in the experiment with CAKI-1 renal was 45.8%; in the experiment on A498 renal, 61.8%; in the experiment with CCRF-CEM leukemia, 13.8%; with MOLT-4 leukemia it was -13.3% (active); in the experiment with OVCAR-8 ovarian, 53.2%; in the experiment on OVCAR-5 ovarian it was 94.9%. For the same compound, the growth is -41.4% (active) in the experiment on OVCAR-4 ovarian; 83% with SK-OV-3 ovarian; 63.3% in the experiment on IGROV1 ovarian; -43.8% (active) in the experiment on OVCAR-3 ovarian; 89.5% in the experiment with HS 578T breast; 73.2% in the experiment with NCI/ADR-RES ovarian.
Consider `COc1cccc(-c2nc(-c3ccc(NS(=O)(=O)c4ccccc4)cc3)[nH]c2-c2ccnc(Br)c2)c1`, for which the growth in the experiment with SK-MEL-2 melanoma is 10.5%; in the experiment on EKVX NSCLC, 32.1%; with SN12C renal, 28.4%; with UO-31 renal, 11.8%; in the experiment on TK-10 renal, 46.3%; in the experiment on ACHN renal, 11.9%. Besides, the growth is 18.3% in the experiment on CAKI-1 renal; 28.4% in the experiment with A498 renal; 18.9% with CCRF-CEM leukemia; 4.8% (active) in the experiment with MOLT-4 leukemia; 33.4% in the experiment with OVCAR-8 ovarian; 48.3% in the experiment on OVCAR-5 ovarian. For the same compound, the growth was 34.2% in the experiment with OVCAR-4 ovarian; 63.1% in the experiment with SK-OV-3 ovarian; 44.6% in the experiment on IGROV1 ovarian; 30.2% in the experiment with OVCAR-3 ovarian; 7.88% (active) in the experiment with HS 578T breast; 40.8% in the experiment on NCI/ADR-RES ovarian.
